Experimental data: PubChem BioAssay AID504914 (The Scripps Research Institute Molecular Screening Center, 2011)
The other results are listed elsewhere or left out. Calls of active or inactive are those of the source. No rule for the calls is given here.

The compounds below were run against 5-hydroxytryptamine receptor 5A (Homo sapiens) (UniProt P47898) (assay: HTR5A inverse agonists, counter-screen for OPRM1-OPRD1 inverse agonist project, cell-based, luminescence (AID 504914;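 also: 0% = cells with DMSO and 100% = no-cell wells with DMSO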)). Conditions: HTR5A-expressing cells, inverse agonism, at 9.3 µM, stronger effect = higher value.
Chain of 5-hydroxytryptamine receptor 5A (Homo sapiens) (P47898 whole entry, looked up): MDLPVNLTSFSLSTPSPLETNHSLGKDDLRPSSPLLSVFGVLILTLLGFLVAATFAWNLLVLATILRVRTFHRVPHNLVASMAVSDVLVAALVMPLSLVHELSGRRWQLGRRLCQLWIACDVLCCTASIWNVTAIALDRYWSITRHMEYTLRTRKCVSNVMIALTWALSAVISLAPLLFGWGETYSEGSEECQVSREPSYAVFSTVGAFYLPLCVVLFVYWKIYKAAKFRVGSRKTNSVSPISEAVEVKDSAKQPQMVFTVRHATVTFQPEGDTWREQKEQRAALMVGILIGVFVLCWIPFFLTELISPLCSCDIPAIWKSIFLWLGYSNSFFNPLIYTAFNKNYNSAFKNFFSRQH

Row | SMILES | inhibition
1 | CSCCC(NC(=O)COc1ccccc1)C(=O)OCC(=O)c1cc2ccccc2o1 (centres undefined) | 12% (inactive)
2 | CCOC(=O)CN1C(=O)C(=O)c2cc(C)ccc21 | 12.5% (inactive)
3 | Cc1cccc2c1N(CC(=O)OC(C)C)C(=O)C2=O | -14.5% (inactive)
4 | Cc1cccc2c1N(CCOc1ccccc1)C(=O)C2=O | 10.3% (inactive)
5 | O=[N+]([O-])/C=C/c1ccc2c(ccn2Cc2ccccc2)c1 | -16.4% (inactive)
6 | Oc1ccc(N=Nc2nccs2)c(O)c1 | 23.3% (inactive)
7 | Cc1ccc(C(=O)CNc2ccc(F)cc2)cc1 | -0.52% (inactive)
8 | O=C1C(=O)N(c2ccccc2)c2ccccc21 | 19% (inactive)
9 | O=C(CCl)NNc1cccc(Cl)n1 | 8.61% (inactive)
